Assay outcomes (PubChem)
Only some compounds are listed: those with a hit (about 1.2% of all), similar ones and a draw of the others.
PG9 binder = binders of HIV-1 gp120 antibody PG9, primary screen, biochemical, TR-FRET; 360,000 compounds, 0.43% hits; AID 624416, 2012; TR-FRET gp120-PG9 antibody binding; HIV-1 gp120 / PG9 antibody interaction; inhibition, % at 6.7 µM; in the data active = inhibition above about 8.5%
Rev-erbA mod = modulators of Rev-erb alpha DNA binding, primary screen, biochemical, FITC-DNA, fluorescence polarization, uHTS. Nuclear receptor subfamily 1 group D member 1 (Homo sapiens), P20393. Rev-erbα–FITC-DNA binding, 90 min. activity, % at 10 µM. 370,000 compounds, 0.79% hits;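 active = activity above about 14%, limit read from the data; passing the limit was not always enough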
PKA-R1A act = activators of PKA-R1A holoenzyme, primary screen, biochemical, fluorescence polarization, Cy5-IP20, bovine R1A, mouse PKAc | cAMP-dependent protein kinase type I-alpha regulatory subunit (Bos taurus) + … | PKA-R1A dissociation; scaled: DMSO 0%, 113 µM cGMP 100% | activation, % at 11.4 µM | 340,000 compounds, 0.083% hits;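 active = percent activation above the mean of all tested compounds plus 3 SD, cut at about 19% in these data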;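 note: higher means more PKAc released from R1A so a rise in polarization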
PKA-R2B activ = activators of PKA-R2B holoenzyme, primary screen, biochemical, fluorescence polarization, Cy5-IP20, human; PKA-R2B holoenzyme dissociation; R2B truncated from residue 108, S112A mutant; 0% DMSO only, 100% 113 µM cGMP; 340,000 compounds, 0.079% hits; activation, % at 11.4 µM;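 active = activation above a cutoff set at the mean over all compounds plus 3 SD, cut at about 18% in these data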;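 note: higher means more holoenzyme dissociation and a rise in polarization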
PG9 binder conf = binders of anti-gp120 antibody PG9, confirmation, biochemical, TR-FRET; 1,500 compounds, 90% hits; shares compounds with PG9 binder; AID 651571, 2012; TR-FRET PG9 antibody binding; inhibition, % at 6.7 µM; in the data active = inhibition above about 9%
PGV04 counter = binders of control antibody PGV04, counter-screen for PG9 antibody binder project, biochemical, TR-FRET, distinct HIV envelope site; shares compounds with PG9 binder; TR-FRET PGV04 antibody-gp120 binding; inhibition, % at 6.7 µM; 1,500 compounds, 95% hits; in the data active = inhibition above about 9.5%
PG9 binder DR = small-molecule binders of antibody PG9, dose response, biochemical, TR-FRET, HIV-1 gp120 antibody; 95 tested, under 10 active; IC50, µM; AID 651848, 2012; TR-FRET PG9 antibody-gp120 binding inhibition; shares compounds with PG9 binder; in the data active = IC50 below about 10 µM
PGV04 binding DR = binders of control antibody PGV04, dose response, counter-screen for PG9 antibody binder project, biochemical, TR-FRET, distinct HIV envelope site; shares compounds with PG9 binder; TR-FRET binding to control antibody PGV04; IC50, µM; 95 compounds, 20% hits
PG126 binding DR = binders of control antibody PG126, dose response, counter-screen for PG9 antibody binder project, biochemical, TR-FRET, distinct HIV envelope site. shares compounds with PG9 binder. TR-FRET binding to antibody PG126, counterscreen. IC50, µM. 95 compounds, 20% hits
Large screens that a line does not name were inactive (follow-up assays come after a bar, where shown). Cut-off read from the data, not from the text of the source, unless noted: active = IC50 below about 9 µM; inactive = the rest.

CCCCc1nc2sc3c(SCC(=O)NCc4ccco4)ncnc3c2c2c1CCC2	PG9 binder 83.8 | PG9 binder conf 86.6 | PGV04 counter 82.4 | PG9 binder DR 3.28 | PGV04 binding DR 1.55 | PG126 binding DR 1.72
Cc1ccc(CNC(=O)CSc2nc3n[nH]c(C)c3c(=N)n2-c2cccc(C)c2)cc1	none
COc1cc(OC)cc(C(=O)NCCNc2nc3cc(C)cc(C)c3cc2C#N)c1	PG9 binder 20 | PG9 binder conf 9.0 | PGV04 counter 23
CCCC1CCC2(CC1)CCC2OC(=S)Nc1ccc(Br)cc1 (stereo not given)	none (no result: PG9 binder, PKA-R1A act, PKA-R2B activ)
Cc1cc(Br)cn2cc(C(=O)O)nc12	PG9 binder 15.8 | PG9 binder conf 20.7 | PGV04 counter 25.7
N#Cc1c(-c2ccc(Cl)cc2)cc(-c2ccccc2)nc1SCC(=O)O	none
Cc1cccc(-c2nnc(NC(=O)c3ccc(N4C(=O)CCC4=O)cc3)s2)c1	PG9 binder 17 | PG9 binder conf inactive | PGV04 counter 12
CS(=O)(=O)c1ccc2nc(NC(=O)Nc3ccccc3F)sc2c1	PG9 binder 33 | PG9 binder conf 27 | PGV04 counter 46
COc1ccccc1C1/C(=C(\O)c2ccc3c(c2)OCCO3)C(=O)C(=O)N1Cc1cccnc1 (stereo not given)	PG9 binder 14 | PG9 binder conf 12 | PGV04 counter 18
Cn1c(C(=O)Nc2ccc(Cl)cc2)cc2cc(Cl)ccc21	PG9 binder 14 | PG9 binder conf 9.2 | PGV04 counter 16
CCCC[C@H]1C2CC(OC(=O)Nc3ccccc3OC)C(C2)[C@H]2CCCCN21 (stereo not given in full)	none (no result: PG9 binder, PKA-R1A act, PKA-R2B activ)
CC(C)Oc1ccc(C2C(C(=O)c3ccco3)=C(O)C(=O)N2Cc2cccnc2)cc1 (stereo not given)	PG9 binder 9.3 | PG9 binder conf 15 | PGV04 counter 19
CCCC[C@H]1C2CC(OC(=O)Nc3ccccc3C)C(C2)[C@H]2CCCCN21 (stereo not given in full)	none (no result: PG9 binder, PKA-R1A act, PKA-R2B activ)
O=C1C(=O)N(Cc2cccnc2)C(c2ccccn2)/C1=C(/O)c1ccc(Br)cc1 (stereo not given)	PG9 binder 11 | PG9 binder conf 18 | PGV04 counter 23
Cc1cc(O)ccc1C1(c2ccc(O)cc2C)OC(=O)c2ccccc21	none
CCC(C)n1c(SCC(=O)NC2CCCC2)nc2ccccc2c1=O (stereo not given)	none
CCCCC1=CC2=C(c3ccco3)C(=O)C(C)(OC(=O)c3ccc(OC)cc3)C(=O)C2=CN1CCOC (stereo not given)	none
CCN(CC)CCNC(=O)c1cc(-c2ccc(Br)s2)nc2ccccc12	PG9 binder 15 | PG9 binder conf 26 | PGV04 counter 50
CCCCOc1ccc(C2C(C(=O)c3ccc(C)o3)=C(O)C(=O)N2CC2CCCO2)cc1 (stereo not given)	PG9 binder 26 | PG9 binder conf 25 | PGV04 counter 30
CCOC(=O)Cn1c(=NC(=O)CSC(C)=O)sc2cc(F)ccc21	PG9 binder 39.7 | PG9 binder conf 69.1 | PGV04 counter 79.6
COC(=O)C12C=C3CC(c4ccc(OC)cc4)=C3C(=O)N1Cc1[nH]c3ccccc3c1C2 (stereo not given)	none (no result: PG9 binder, PKA-R1A act, PKA-R2B activ)
O=C(O)CSc1ncnc2c1oc1ccccc12	none
COc1ccc(-c2cc(-n3c(C(F)(F)F)nc4ccccc43)n(CCC#N)n2)cc1	none
CCC(=O)c1ccccc1OCC(=O)Nc1c(C)cccc1C	none
